Assay outcomes deposited in PubChem by National Center for Advancing Translational Sciences (NCATS).
Only some compounds are listed: those with a hit (about 18% of all), similar ones and a draw of the others.
TDP1 inh: blocks human tyrosyl-DNA phosphodiesterase 1 | Q9NUW8 | 350,000 compounds, 0.28% hits | AID 485290 | Potency, µM (highest dose often 130 µM), inactives show at the highest dose activity change, negative = inhibition, usual class: inhibitors | recombinant TDP1, AlphaScreen DNA substrate cleavage; also: potency is read from the fitted curve at half-maximal effect; nearly all actives have a fitted effect of over 40% in size
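Signal: AlphaScreen proximity between streptavidin donor and anti-FITC acceptor beads on intact substrate. Reaction: Tdp1 1 nM, substrate 15 nM final, 5 min RT after 15 min compound preincubation.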
TDP1 cell noCPT: qHTS for Inhibitors of human tyrosyl-DNA phosphodiesterase 1 (TDP1): qHTS in cells in absence of CPT; DT40 Tdp1-/- hTDP1 cells, no CPT, ATP luminescence, 48 h; 420,000 compounds, 15% hits; Potency, µM (titrated, usually from 46.2 µM), for inactives: top-dose activity change, negative = growth inhibition, most hits filed as inhibitors; AID 686978, 2013; also: potency is read from the fitted curve at half-maximal effect; nearly all actives have a fitted effect of over 55% in size
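A cellular qHTS used chicken DT40 cells lacking endogenous Tdp1 but carrying stably transfected human TDP1. Compounds were applied without camptothecin, and cell growth kinetics were judged by ATP-dependent luminescence after ≥48 hr.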
Six1-Eya2 blk: Six1/Eya2 interaction inhibition; Q15475+O00167; AlphaScreen GST-Six1/His-Eya2 binding, biochemical; active compounds read low; activity change, % (concentration not given with the values); 360,000 compounds, 0.56% hits; in the data active = activity change below about -65%; inconclusive = mostly about -30% to -63%
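Compounds are tested against tagged Six1 and Eya2 proteins bridged by glutathione donor and nickel acceptor beads; after a one-hour incubation at 37 °C without light, AlphaScreen emission is recorded.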
DT40 TDP1 CPT: growth inhibition of DT40 Tdp1-/-;hTDP1 cells with camptothecin (screen for TDP1 inhibitors); chicken DT40 Tdp1-/-;hTDP1 cells + 20 nM CPT, ATP luminescence, 48 h; Potency, µM (top dose mostly 46.2 µM), inactives show at the highest dose activity change, negative = growth inhibition, usual class: inhibitors; 420,000 compounds, 12% hits; AID 686979; also: potency is read from the fitted curve at half-maximal effect; nearly all actives have a fitted effect of over 55% in size
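Chicken DT40 Tdp1-/- cells stably complemented with human TDP1 were seeded at 400 cells/well in medium containing 20 nM camptothecin, exposed to pin-transferred compounds, and grown at 37 °C for at least 48 hr. Viability was read as ATP luminescence.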
CtBP-E1A blk: blocks the CtBP interaction with E1A; 340,000 compounds, 0.49% hits; activity change, % (no concentration beside the values); AlphaScreen GST-E1A/His-CtBP binding, 1536-well; active compounds read low; in the data active = activity change below about -65%; inconclusive = mostly about -30% to -63%
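GST-E1A and His-tagged CtBP (125 nM each as 5X stock) were preincubated with pin-transferred compound for 2 h at 37 °C in the dark, then glutathione donor and nickel acceptor beads were added for 1 h before AlphaScreen reading.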
IL1B secr inh: inhibitors of inflammasome signaling (IL-1 beta secretion); 360,000 compounds, 4.7% hits; THP-1 LPS/ATP IL-1B secretion, AlphaLISA, 16 h; active compounds read low; activity change, % at 57.5 µM; in the data active = activity change below about -50%; inconclusive = mostly about -30% to -49%
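THP-1 cells pretreated 1 hr with compounds (up to 57.5 uM final), then stimulated with LPS (250 ng/mL final) plus ATP (1.25 mM final); secreted IL-1B measured by AlphaLISA after 16 hr, decreased signal indicating inhibition.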
* = called active by the depositor; ? = inconclusive; . = no result given; ! = not confirmed by another sample; [ ] = remark or other dose. Unless noted, calls follow the shape of the dose curve; as a rule, active = well fitted curve in the direction sought with a large enough effect; inconclusive = small, poorly fitted or top-dose-only effect, or another doubt; inactive = no such curve, though single readings can be large; an effect the other way counts as inactive or inconclusive. % is scaled to controls: 0 for no effect and ±100 for the full control effect.

SMILES | TDP1 inh | TDP1 cell noCPT | Six1-Eya2 blk | DT40 TDP1 CPT | CtBP-E1A blk | IL1B secr inh
O=C1CCO1 | -10%[56.1 µM] | 4% | . | 5% | . | .
COCCNC(=O)N1[C@H]2CC[C@@H]1C(C(=O)OC)=C(c1cccc(C#N)c1)C2 | 0% | -5% | 7 | -2% | 8 | 11
Cn1c(O)c(C=NCc2cccs2)c(=O)n(C)c1=O | 5% | 1% | -3 | ? | -10 | 2
CCOc1ccc2nc(N=Nc3c(O)[nH]c(=O)[nH]c3=O)sc2c1 | 40µM* | 11% | -1 | -13% | -1 | 6
Cc1ccc2oc(=O)n(CCC(=O)Nc3ccc(N4CCOCC4)cc3)c2c1 | 4% | ? | -5 | -2% | 6 | -7
COc1ccc(CCn2c(O)c(C=Nc3ccccc3F)c(=O)[nH]c2=O)cc1OC | -5% | -21% | 3 | 5% | 7 | 37
CC[C@@H](C(=O)O)[C@@H]1O[C@@H]([C@@H](C)[C@H](O)[C@H](C)C(=O)[C@H](CC)[C@H]2O[C@]3(C=C[C@@H](O)[C@]4(CC[C@@](C)([C@H]5CC[C@](O)(CC)[C@H](C)O5)O4)O3)[C@H](C)C[C@@H]2C)[C@@H](C)C[C@@H]1C | . | 0.27µM* | . | 0.47µM* | . | .
COc1cccc(CNC(=O)c2cc3c(-c4ccccc4F)nn(C)c3s2)c1 | -2% | 16µM* | . | ? | . | .
O=C1NC(=S)NC(=O)C1=Cc1ccc2c(c1)CCN2CCCCl | . | 15µM* | -29 | ? | . | 12
Cc1ccc(-c2nc3ccccc3c(=O)n2-c2cccc(C)n2)cc1 | -6% | ? | 0 | -18% | -20 | 11
Cc1ccc(-c2n[nH]c(=S)n2-c2ccccc2)cc1 | 2% | ? | -2 | 14µM*! | -6 | 16
CC(C)CCn1c(=O)c(C(=O)Nc2ccccc2S(N)(=O)=O)c(O)c2ccccc21 | 2% | 5.2µM* | 0 | 4.6µM* | -11 | 2
COC(=O)C1=CO[C@@H](C)[C@@H]2CN(CCc3c[nH]c4ccccc34)CC[C@H]12 | . | ? | -16 | ? | 0 | -10
CN(C)C1(CNC(=O)Nc2ccc(Cl)c(Cl)c2)CCCCC1 | . | ? | 9 | ? | -4 | -72*
Cc1ccc(-n2nc(C)c3c2NC(=O)CSC3c2ccc3c(c2)OCO3)cc1 (centres undefined) | 2% | ? | 3 | -30% | 8 | -5
Cn1cc(C(=O)N2CCC3(CC2)OCCO3)c2c3ccccc3n(C)c2c1=O | 2% | -6% | -1 | -13% | 4 | 5
C=C[C@H]1CN2CC[C@@H]1C[C@H]2[C@@H](O)c1ccnc2ccccc12 | 12%[21 µM] | . | . | . | . | .
CC(C)OCCCNC(=O)c1c(N)n(CC2CCCO2)c2nc3ccccc3nc12 (centres undefined) | . | -29% | 32 | ? | 50 | -64*
COC(=O)C1=C(c2cccc(OCc3ccccc3)c2)C[C@@H]2CC[C@H]1N2C(=O)NCCCOC(C)C | 2% | 18µM* | -19 | 21µM* | -1 | ?
CC(C)C[C@H](NC(=O)[C@H](Cc1ccccc1)NC(=O)CNC(=O)CNC(=O)[C@@H](N)Cc1ccc(O)cc1)C(=O)N[C@@H](CCCN=C(N)N)C(=O)N[C@@H](CCCCN)C(=O)N[C@@H](Cc1ccc(O)cc1)C(=O)N1CCC[C@H]1C(=O)N[C@@H](CCCCN)C(=O)O | 10% | 2%[4.12 µM] | . | 8%[4.12 µM] | . | .
C[N+]1(CC2COC(c3ccccc3)(c3ccccc3)O2)CCCCC1 (centres undefined) | . | 19µM* | . | ? | . | .
Cc1ccc(Cn2cc(C=O)c(-c3ccc(C)cc3)n2)cc1 | 4% | ? | 8 | ? | 9 | -58*
ClCBr | 15% | . | . | . | . | .
O=C1COc2ccc(C(=O)COC(=O)Cc3ccccc3)cc2N1 | -1% | -5% | -7 | -6% | 7 | 21
COc1ccc(-c2coc3c(C(=O)Nc4cc(OC)c(OC)c(OC)c4)cccc23)c(C)c1 | . | 3.7µM* | -14 | 4.1µM* | -12 | -22
SMILES | TDP1 inh | TDP1 cell noCPT | Six1-Eya2 blk | DT40 TDP1 CPT | CtBP-E1A blk | IL1B secr inh
CCCCNC(C)Cc1ccccc1 (centres undefined) | 2% | -4% | 3 | -2% | 3 | 9
Cc1cc(OCC(=O)N2CCCN(C)CC2)ccc1Cl | 1% | 0% | 1 | -2% | 8 | -10
COc1ccc2ccccc2c1CNCCc1ccccc1 | . | ? | 2 | 23µM* | . | -55*
OC(COCc1ccc(Cl)cc1)CN1CC=C(c2ccccc2)CC1 (centres undefined) | 3% | 10µM* | -3 | 16µM* | -17 | -70*!
CCOC(=O)c1c(NC(=O)C(c2ccccc2)c2ccccc2)sc2c1C1CCN2CC1 | 8% | 23µM* | -20 | 21µM* | -5 | -19
C=C(CC1(CNP(=O)(c2ccccc2)c2ccccc2)CC1)c1ccccc1 | 6% | . | . | . | . | .
C=C1C(C)C2C(Cc3ccccc3)NC(=O)C23OC(=O)/C=C/C(O)CCCC(C)C/C=C/C3C1O (centres undefined) | . | 2.1µM* | 6 | 1.5µM* | 1 | 22
COC(=O)C1=C(c2cccc(OCc3ccccc3)c2)C[C@@H]2CC[C@H]1N2C(=O)NCc1ccc(C(C)(C)C)cc1 | 1% | 21µM* | 7 | ? | . | -16
C[n+]1cc(P(=S)(c2ccccc2)c2ccccc2)n2ccccc21 | 0% | . | . | . | . | .
Cc1cc(C)cc(OCCOc2cccc(C=C3C(=O)NC(=O)NC3=O)c2)c1 | 79µM* | ? | 15 | 18µM* | 35 | 14
O=C(NC(c1cccnc1)C(F)(F)F)c1cnn(-c2nccc(-c3cccs3)n2)c1C1CC1 (centres undefined) | . | 21µM* | . | ? | . | .
COC(=O)C1=C(c2ccc3ccccc3c2)C[C@@H]2CC[C@H]1N2C(=O)NCc1ccc(F)cc1 | 1% | 16µM* | -8 | ? | -3 | -7
CCc1c(C(=O)OC)ncc2[nH]c3cc(OC)c(OC)cc3c12 | 13%[56.1 µM] | 6.5µM* | . | 8.2µM* | . | .
CC/C=C\C/C=C\C/C=C\C/C=C\C/C=C\CCCC(N)=O | 2% | . | . | . | . | .
CN(C(=O)Oc1ccc(C(C)(C)C)cc1)c1ccccc1 | 5% | ? | 34 | -16% | -13 | -16
